Experimental findings from PubChem BioAssay (NCI) are described below.

Molecules are shown by their SMILES. Compounds without any hit were thinned out: in the full panel of roughly 79,000, 15% have a hit. Unmarked numbers belong to inactive results. Active and inactive are the calls of the source. Rule as the data show it: active = growth inhibition above about 70%; inactive = the rest.

A short description of assay [1]: NCI Yeast Anticancer Drug Screen. Data for the rad50 strain (AID 155).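 Also: 0% = growth of vehicle-only cultures of the same strain.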 The following applies: S. cerevisiae rad50 strain growth inhibition; at 50.0 µM; active compounds read high. Summed up: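 Cells are treated with compound, grown, and their growth is then scored against vehicle-only cultures of the same repair-deficient yeast strain.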
Assay [2] is described as follows: NCI Yeast Anticancer Drug Screen. Data for the mec2-1 strain (AID 157). The following applies: S. cerevisiae mec2-1 strain, at 50.0 µM, active compounds read high. Summed up:
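Mutant yeast (mec2-1) grown with compound; growth inhibition relative to vehicle control reported.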

Assay [3] is described as follows: NCI Yeast Anticancer Drug Screen. Data for the sgs1 mgt1 strain (AID 161).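 Also: 0% = growth of cultures given vehicle only.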 The following applies: S. cerevisiae sgs1 mgt1 strain, at 50.0 µM, active compounds read high. Summed up:
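Percent growth inhibition was derived by comparing compound-exposed mutant yeast with vehicle-exposed cultures. The strain carries alterations in DNA damage repair.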

The nature of assay [4]: NCI Yeast Anticancer Drug Screen. Data for the cln2 rad14 strain (AID 165).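 Also: 0% = growth equal to vehicle treated cultures.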 The following applies: S. cerevisiae cln2 rad14 strain, at 50.0 µM, active compounds read high. Summed up:
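Readout is yeast growth inhibition versus vehicle-treated controls, using a strain with cln2 and rad14 alterations exposed to compound.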

Assay [5] in a line: NCI Yeast Anticancer Drug Screen. Data for the bub3 strain (AID 167). The following applies: S. cerevisiae bub3 mutant strain, at 50.0 µM, active compounds read high. Summed up: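 Part of a panel of yeast mutants defective in DNA damage repair or cell cycle regulation. Each strain is grown with compound, and inhibition is calculated relative to solvent-treated cultures.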
The nature of assay [6]: NCI Yeast Anticancer Drug Screen. Data for the mlh1 rad18 strain (AID 175). Conditions: S. cerevisiae mlh1 rad18 strain growth inhibition; at 50.0 µM; active compounds read high. Summed up:
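Genetically defined yeast (DNA repair-deficient) exposed to compounds; growth inhibition determined relative to vehicle.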

On to `O=c1cnn2c(n1)sc1ccc3ccccc3c12`, for which the growth inhibition in assay [1] was -11.8%; in assay [2], -0.9%; in assay [3], -15.4%; in assay [4], 0.65%; in assay [5], 26.5%; in assay [6], 40.4%.

With `COC(=O)C(=O)c1c(C(=O)OC)nc2[nH]n(-c3ccccc3)c(=O)c2c1Cc1ccccc1`, the growth inhibition in assay [1] is -5.85%; in assay [2], 1.05%; in assay [3], 1.6%; in assay [4], -45.9%; in assay [5], -37.5%; in assay [6], 8.25%.

Regarding `NC(=S)N/N=c1\cc(C(=O)Nc2ccc([N+](=O)[O-])cc2[N+](=O)[O-])oc2ccccc12`, the growth inhibition in assay [1] is 19.1%; in assay [2], 26.3%; in assay [3] it was 16.1%; in assay [4], -6%; in assay [5] it was 22.9%; in assay [6], 28%.

As to `COC(=O)c1cc(C(=CCC[C@H]2CC[C@@]3(C)C(CCC4C3CC[C@@]3(C)C4CC[C@@H]3C(C)CCCC(C)C)C2)c2cc(Cl)c(O)c(C(=O)OC)c2)cc(Cl)c1O` (some centres undefined), the growth inhibition in assay [1] is 0%; in assay [2], 4.1%; in assay [3], -10%; in assay [4] it was 6.6%; in assay [5] it was 5.15%; in assay [6], -18.4%.

Consider `CCOC(=O)OC1C(OC)OC2COC(c3ccccc3)OC2C1OC(=O)OCC` (centres undefined), for which the growth inhibition in assay [1] was -1.4%; in assay [2] it was -13.3%; in assay [3], -20%; in assay [4] it was -15.7%; in assay [5], -2.25%; in assay [6] it was 11.4%.

On to `O=C(Cc1ccccc1)NCc1ccccc1Cl`, for which the growth inhibition in assay [1] is -1.05%; in assay [2], 9.2%; in assay [3], 5.65%; in assay [4], 0.05%; in assay [5] it was 9.75%; in assay [6], 6.05%.

On to `CCc1cc(Cc2cc(Cl)c(NC(=O)C(=O)C3NC(=O)NC3=O)c(CC)c2)cc(Cl)c1NC(=O)C(=O)C1NC(=O)NC1=O` (centres undefined), for which the growth inhibition in assay [1] was 6.5%; in assay [2], 5.2%; in assay [3] it was 4.25%; in assay [4], 15.9%; in assay [5], 2.8%; in assay [6], 8.65%.

Take `COc1cc2nc3n(c(=O)c2cc1OC)CCCCC3`: the growth inhibition in assay [1] was 10.4%; in assay [2], 14.6%; in assay [3], 3.75%; in assay [4] it was -13.2%; in assay [5], 28%; in assay [6], -19.8%.

Consider `CC1=NN(c2ccccc2)C(=O)/C1=C1\SC(c2ccccc2)(c2ccccc2)c2ccccc21`, for which the growth inhibition in assay [1] was -29.4%; in assay [2], 0.9%; in assay [3], 1.8%; in assay [4], 7.95%; in assay [5] it was 23.2%; in assay [6], -30.4%.

Turning to `O=C(O)c1cc(-c2ccccc2Cl)nc2cc3ccccc3cc12`, the growth inhibition in assay [1] is -14.4%; in assay [2], -19.7%; in assay [3], 4.45%; in assay [4], 14.1%; in assay [5] it was -6.05%; in assay [6], 0.8%.

Take `O=[N+]([O-])c1ccc(S(=O)(=O)SC(F)(F)F)cc1`: the growth inhibition was 14.7% in assay [1]; 3.85% in assay [2]; -1% in assay [3]; -47.1% in assay [4]; -3.25% in assay [5]; 11.3% in assay [6].

For `Cc1cccc(-n2c(-c3ccccc3)cs/c2=N\N=C2/CSC(=O)N2Cc2ccccc2)c1`, the growth inhibition is -2.95% in assay [1]; -21.9% in assay [2]; 22.8% in assay [3]; -41.8% in assay [4]; 2.45% in assay [5]; -27.8% in assay [6].

`COc1cc(C2NC(=O)C(C)(C)O2)cc(OC)c1OC` (centres undefined): the growth inhibition in assay [1] was -2.05%; in assay [2] it was -9.85%; in assay [3], -8.75%; in assay [4], -17.8%; in assay [5] it was 4.8%; in assay [6] it was -37%.

On to `CC(C)CN(CC(C)C)C(=O)C1CCCC[C@@H]1C(=O)O` (some centres undefined), for which the growth inhibition in assay [1] is 16.9%; in assay [2] it was 15.2%; in assay [3] it was 5.8%; in assay [4] it was 18.7%; in assay [5], 16.4%; in assay [6], 22.4%.

Consider `CCCCCCCCCCCC(=O)N/N=C(\c1ccccc1)c1ccc(Cl)cc1`, for which the growth inhibition is 91.5% (active) in assay [1]; 88.2% (active) in assay [2]; 93.5% (active) in assay [3]; 86.9% (active) in assay [4]; 76.5% (active) in assay [5]; 91.3% (active) in assay [6].

For the molecule `CNCCSSCCN`, the growth inhibition in assay [1] was -10.2%; in assay [2], -0.95%; in assay [3], -6.3%; in assay [4], -18.8%; in assay [5], 2.6%; in assay [6], 0.95%.

Regarding `O=C(O)CC1SC2(C(=O)N(Cc3ccccc3)c3ccccc32)N(c2ccccc2)C1=O` (centres undefined), the growth inhibition is 45.4% in assay [1]; 29.8% in assay [2]; 32.5% in assay [3]; -8.55% in assay [4]; 8.55% in assay [5]; 53% in assay [6].

Consider `COC(=O)CCc1c[nH]c2ccc(N)cc12`, for which the growth inhibition was -12.8% in assay [1]; -31.2% in assay [2]; -14.8% in assay [3]; 18.2% in assay [4]; -14.5% in assay [5]; -13.7% in assay [6].

Turning to `CC(=O)NC1C(O)C(O)C(CO)OC1n1ncc(=O)[nH]c1=O` (centres undefined), the growth inhibition was 13.1% in assay [1]; 22.8% in assay [2]; -14.2% in assay [3]; -18.9% in assay [4]; -20.4% in assay [5]; -37.9% in assay [6].
